Reference: the supplement of paper PMC6411743
± gives the standard deviation of the averaged measurements. About 6,200 targets were measured; listed, in parts, are those with the largest changes and a random draw of the rest.

Compound: Nc1ncnc2c1ncn2[C@@H]1O[C@H](COP(=O)(O)OP(=O)(O)NP(=O)(O)O)[C@@H](O)[C@H]1O [adenylyl imidodiphosphate]
Assay: NP40-soluble protein abundance relative to vehicle (solubility fold change) (ratio); higher = more soluble protein in presence of AMP-PNP
Procedure, shortened: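 Data come from three independent experiments in which Dounce-homogenised Jurkat crude lysate was treated at eight concentrations from 0.1 to 10 mM. Treatment ran 10 min at room temperature and then 3 min at 37 °C, after which 0.8% NP40 and benzonase were added for 60 min at 4 °C before ultracentrifugation. The supernatant underwent TMT labelling and LC-MS/MS, and vsn-normalised intensities were expressed as fold change against the detergent-processed vehicle in each replicate.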

UniProt Q13442, sequence (Q13442 whole entry): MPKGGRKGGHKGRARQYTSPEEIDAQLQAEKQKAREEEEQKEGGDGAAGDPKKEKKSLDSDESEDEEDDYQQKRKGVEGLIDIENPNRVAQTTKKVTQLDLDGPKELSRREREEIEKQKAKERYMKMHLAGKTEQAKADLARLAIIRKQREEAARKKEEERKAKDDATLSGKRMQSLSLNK
UniProt Q8IXI1, sequence (Q8IXI1 whole entry, looked up): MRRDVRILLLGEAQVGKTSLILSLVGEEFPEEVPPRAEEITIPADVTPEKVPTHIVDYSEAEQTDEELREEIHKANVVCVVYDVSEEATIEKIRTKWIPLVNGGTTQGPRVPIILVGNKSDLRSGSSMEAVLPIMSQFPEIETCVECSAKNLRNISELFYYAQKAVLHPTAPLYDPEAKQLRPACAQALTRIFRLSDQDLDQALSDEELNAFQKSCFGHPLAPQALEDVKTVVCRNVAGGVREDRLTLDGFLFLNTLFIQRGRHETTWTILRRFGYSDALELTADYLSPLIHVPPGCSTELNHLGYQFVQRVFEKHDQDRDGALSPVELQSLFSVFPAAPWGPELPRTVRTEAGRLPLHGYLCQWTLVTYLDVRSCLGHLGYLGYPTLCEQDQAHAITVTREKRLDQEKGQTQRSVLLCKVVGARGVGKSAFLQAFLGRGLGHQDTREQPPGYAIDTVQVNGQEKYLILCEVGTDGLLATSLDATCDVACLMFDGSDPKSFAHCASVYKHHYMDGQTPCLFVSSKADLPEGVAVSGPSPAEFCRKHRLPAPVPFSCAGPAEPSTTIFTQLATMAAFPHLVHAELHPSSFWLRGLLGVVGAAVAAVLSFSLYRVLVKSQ
UniProt Q92979, sequence (Q92979 whole entry, looked up): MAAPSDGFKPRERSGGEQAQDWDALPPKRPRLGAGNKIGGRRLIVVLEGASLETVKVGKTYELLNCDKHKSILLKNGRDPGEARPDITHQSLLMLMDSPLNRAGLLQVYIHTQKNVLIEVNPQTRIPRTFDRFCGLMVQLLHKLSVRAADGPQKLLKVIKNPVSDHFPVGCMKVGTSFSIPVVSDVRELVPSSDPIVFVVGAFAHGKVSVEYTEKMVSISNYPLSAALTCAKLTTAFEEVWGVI
UniProt Q70CQ2, sequence (Q70CQ2 whole entry): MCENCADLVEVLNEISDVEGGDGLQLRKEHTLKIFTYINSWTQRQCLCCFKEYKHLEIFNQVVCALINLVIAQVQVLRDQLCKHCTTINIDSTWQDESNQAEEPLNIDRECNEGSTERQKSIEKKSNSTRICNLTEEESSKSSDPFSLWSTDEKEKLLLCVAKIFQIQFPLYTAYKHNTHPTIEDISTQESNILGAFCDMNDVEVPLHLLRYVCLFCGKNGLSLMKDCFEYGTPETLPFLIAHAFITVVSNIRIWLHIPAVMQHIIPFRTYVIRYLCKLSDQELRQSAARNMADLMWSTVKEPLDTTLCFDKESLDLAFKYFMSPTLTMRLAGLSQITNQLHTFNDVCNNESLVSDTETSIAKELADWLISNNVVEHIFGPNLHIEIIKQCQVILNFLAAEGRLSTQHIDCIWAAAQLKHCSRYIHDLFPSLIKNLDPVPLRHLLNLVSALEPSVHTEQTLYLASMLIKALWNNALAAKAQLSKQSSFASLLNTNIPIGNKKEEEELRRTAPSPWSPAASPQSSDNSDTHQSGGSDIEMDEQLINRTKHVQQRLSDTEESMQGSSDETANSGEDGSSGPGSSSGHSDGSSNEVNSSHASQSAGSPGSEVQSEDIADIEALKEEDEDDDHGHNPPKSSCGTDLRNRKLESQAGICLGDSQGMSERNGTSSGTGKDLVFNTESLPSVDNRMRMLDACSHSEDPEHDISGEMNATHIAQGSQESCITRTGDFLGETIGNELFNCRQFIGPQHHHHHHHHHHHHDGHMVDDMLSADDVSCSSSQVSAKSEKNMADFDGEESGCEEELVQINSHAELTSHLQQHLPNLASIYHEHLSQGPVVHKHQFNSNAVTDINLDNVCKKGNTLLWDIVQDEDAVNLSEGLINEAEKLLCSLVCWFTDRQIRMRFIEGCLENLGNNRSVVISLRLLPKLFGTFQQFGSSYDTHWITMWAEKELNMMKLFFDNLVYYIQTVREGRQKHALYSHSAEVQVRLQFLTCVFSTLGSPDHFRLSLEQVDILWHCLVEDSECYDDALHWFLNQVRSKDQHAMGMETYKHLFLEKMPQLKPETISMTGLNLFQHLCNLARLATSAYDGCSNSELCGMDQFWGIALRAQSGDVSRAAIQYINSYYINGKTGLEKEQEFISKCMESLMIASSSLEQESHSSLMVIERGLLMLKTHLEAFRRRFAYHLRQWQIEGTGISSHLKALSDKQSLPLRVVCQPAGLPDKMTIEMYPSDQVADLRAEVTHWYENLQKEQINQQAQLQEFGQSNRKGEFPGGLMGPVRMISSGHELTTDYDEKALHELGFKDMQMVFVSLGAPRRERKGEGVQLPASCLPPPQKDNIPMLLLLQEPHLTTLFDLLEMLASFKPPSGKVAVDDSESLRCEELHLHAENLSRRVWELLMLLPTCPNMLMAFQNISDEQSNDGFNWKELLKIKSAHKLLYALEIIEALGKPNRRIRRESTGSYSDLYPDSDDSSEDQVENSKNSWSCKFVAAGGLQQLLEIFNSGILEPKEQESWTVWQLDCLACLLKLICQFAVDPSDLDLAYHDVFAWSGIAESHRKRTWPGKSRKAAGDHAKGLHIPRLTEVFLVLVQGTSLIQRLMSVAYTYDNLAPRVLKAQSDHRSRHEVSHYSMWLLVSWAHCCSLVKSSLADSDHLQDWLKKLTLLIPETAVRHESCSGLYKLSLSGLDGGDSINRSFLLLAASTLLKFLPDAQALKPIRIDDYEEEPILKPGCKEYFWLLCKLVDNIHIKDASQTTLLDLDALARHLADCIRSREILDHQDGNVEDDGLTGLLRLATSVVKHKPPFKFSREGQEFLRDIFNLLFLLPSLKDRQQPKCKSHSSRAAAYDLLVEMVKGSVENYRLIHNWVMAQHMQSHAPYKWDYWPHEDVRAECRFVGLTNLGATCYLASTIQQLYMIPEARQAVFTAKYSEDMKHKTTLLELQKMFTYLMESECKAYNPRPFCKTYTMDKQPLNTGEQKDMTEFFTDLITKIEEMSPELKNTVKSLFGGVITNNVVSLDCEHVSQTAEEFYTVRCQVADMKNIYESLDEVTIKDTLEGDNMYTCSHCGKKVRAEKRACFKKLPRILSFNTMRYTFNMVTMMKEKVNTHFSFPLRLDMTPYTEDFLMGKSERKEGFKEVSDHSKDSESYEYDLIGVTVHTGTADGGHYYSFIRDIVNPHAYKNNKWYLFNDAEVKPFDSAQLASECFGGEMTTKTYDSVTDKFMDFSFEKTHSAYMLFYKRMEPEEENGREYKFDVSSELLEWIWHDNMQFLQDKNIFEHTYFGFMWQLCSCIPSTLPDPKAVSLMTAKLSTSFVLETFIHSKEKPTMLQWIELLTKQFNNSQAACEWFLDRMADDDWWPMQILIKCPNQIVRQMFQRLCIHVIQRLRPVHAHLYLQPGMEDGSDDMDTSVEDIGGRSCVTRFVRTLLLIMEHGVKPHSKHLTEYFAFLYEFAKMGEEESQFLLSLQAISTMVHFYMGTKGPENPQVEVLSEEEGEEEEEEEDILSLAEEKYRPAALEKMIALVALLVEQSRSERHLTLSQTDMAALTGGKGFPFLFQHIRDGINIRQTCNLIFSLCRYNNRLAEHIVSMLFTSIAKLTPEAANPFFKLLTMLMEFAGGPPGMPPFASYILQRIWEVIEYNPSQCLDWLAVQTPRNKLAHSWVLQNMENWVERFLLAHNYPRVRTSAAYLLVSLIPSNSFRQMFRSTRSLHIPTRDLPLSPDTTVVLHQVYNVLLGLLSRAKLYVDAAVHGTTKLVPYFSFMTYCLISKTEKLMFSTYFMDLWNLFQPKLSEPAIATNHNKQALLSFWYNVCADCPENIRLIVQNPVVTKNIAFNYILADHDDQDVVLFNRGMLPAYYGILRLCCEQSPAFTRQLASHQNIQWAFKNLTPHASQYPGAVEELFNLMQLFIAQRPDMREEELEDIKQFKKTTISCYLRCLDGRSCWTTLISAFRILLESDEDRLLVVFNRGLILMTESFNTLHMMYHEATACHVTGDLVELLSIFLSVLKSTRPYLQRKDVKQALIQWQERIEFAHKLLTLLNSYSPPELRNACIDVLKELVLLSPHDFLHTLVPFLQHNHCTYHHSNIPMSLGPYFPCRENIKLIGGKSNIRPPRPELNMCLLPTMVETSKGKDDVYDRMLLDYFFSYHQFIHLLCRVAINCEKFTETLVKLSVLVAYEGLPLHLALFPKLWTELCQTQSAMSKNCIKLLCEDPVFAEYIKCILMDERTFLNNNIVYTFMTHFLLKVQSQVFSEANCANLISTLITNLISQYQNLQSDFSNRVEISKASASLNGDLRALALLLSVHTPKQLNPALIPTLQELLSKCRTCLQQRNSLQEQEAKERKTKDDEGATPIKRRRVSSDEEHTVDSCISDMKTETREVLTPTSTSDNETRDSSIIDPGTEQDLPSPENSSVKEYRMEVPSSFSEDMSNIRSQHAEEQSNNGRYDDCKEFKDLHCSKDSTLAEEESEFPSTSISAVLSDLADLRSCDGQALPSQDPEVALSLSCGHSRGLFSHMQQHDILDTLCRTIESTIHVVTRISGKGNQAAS
UniProt Q5JTJ3, sequence (Q5JTJ3 whole entry, one chain of several): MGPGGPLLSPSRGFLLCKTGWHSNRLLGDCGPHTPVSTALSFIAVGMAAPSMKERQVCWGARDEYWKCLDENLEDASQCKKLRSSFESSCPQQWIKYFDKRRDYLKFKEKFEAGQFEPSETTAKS
UniProt Q8IUR0, sequence (Q8IUR0 whole entry): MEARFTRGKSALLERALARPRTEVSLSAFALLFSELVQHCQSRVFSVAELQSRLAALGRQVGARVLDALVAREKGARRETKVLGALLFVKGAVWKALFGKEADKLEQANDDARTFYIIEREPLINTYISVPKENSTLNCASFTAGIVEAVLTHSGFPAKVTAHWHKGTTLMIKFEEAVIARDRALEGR
UniProt Q13541, sequence (Q13541 whole entry): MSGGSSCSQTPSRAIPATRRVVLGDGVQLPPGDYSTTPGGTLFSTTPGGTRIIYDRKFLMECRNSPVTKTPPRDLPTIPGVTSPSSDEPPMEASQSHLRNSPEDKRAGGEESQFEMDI

Target	NP40-soluble protein abundance (concentration: 1mM)	NP40-soluble protein abundance (concentration: 2mM)	NP40-soluble protein abundance (concentration: 4mM)	NP40-soluble protein abundance (concentration: 6mM)	NP40-soluble protein abundance (concentration: 8mM)	NP40-soluble protein abundance (concentration: 10mM)
THOC5 (UniProt Q13769)	1.36 ± 0.17	1.42 ± 0.23	1.65 ± 0.35	1.84 ± 0.54	2.03 ± 0.65	2.16 ± 0.88
UniProt Q13825|Q13825-2	0.995 ± 0.028	1.02 ± 0.025	1.04 ± 0.044	1.03 ± 0.015	1.04 ± 0.057	1.06 ± 0.025
UniProt Q15642-2|Q15642-3|Q15642-4|W4VSQ9|M0R0F9	1.09 ± 0.014	1.07 ± 0.036	1.07 ± 0.014	1.04 ± 0.054	1.07 ± 0.025	1.06 ± 0.065
UniProt Q5H8A4-5	0.979 ± 0.011	0.971 ± 0.019	0.983 ± 0.034	0.92 ± 0.01	0.9558 ± 0.0061	0.952 ± 0.016
RHOT2 (UniProt Q8IXI1)	1.02 ± 0.021	1 ± 0.073	1.02 ± 0.03	0.9999 ± 0.006	1.004 ± 0.01	1.02 ± 0.034
UniProt Q7Z2K8|Q7Z2K8-2	0.958 ± 0.012	0.913 ± 0.023	1.12 ± 0.049	1.1 ± 0.038	0.932 ± 0.057	0.932 ± 0.031
UniProt Q8NHM5|Q8NHM5-2|Q8NHM5-3|Q8NHM5-4	1.02 ± 0.024	1.034 ± 0.0075	1.04 ± 0.054	1.04 ± 0.04	1.01 ± 0.021	1.04 ± 0.034
EMG1 (UniProt Q92979)	1.01 ± 0.03	1 ± 0.014	1.12 ± 0.087	1.19 ± 0.071	1.24 ± 0.096	1.26 ± 0.1
GATAD2B (UniProt Q8WXI9)	1.01 ± 0.014	1.06 ± 0.046	1.024 ± 0.0076	1.01 ± 0.049	0.994 ± 0.035	1.02 ± 0.03
UniProt Q8IYB5-2|Q8IYB5-3	0.988 ± 0.028	0.986 ± 0.011	1.01 ± 0.031	0.995 ± 0.038	0.995 ± 0.025	1.01 ± 0.015
PDAP1 (UniProt Q13442)	1.07 ± 0.072	1.17 ± 0.026	1.13 ± 0.048	1.26 ± 0.093	1.24 ± 0.085	1.35 ± 0.12
UniProt Q5XUX1|Q5XUX1-3|Q5XUX1-2	0.986 ± 0.017	0.96 ± 0.042	0.976 ± 0.026	0.993 ± 0.021	0.982 ± 0.024	0.969 ± 0.028
UniProt Q6UXH1|Q6UXH1-4|Q6UXH1-5|Q6UXH1-6	1.01 ± 0.032	1.07 ± 0.056	1.01 ± 0.029	0.964 ± 0.019	0.956 ± 0.045	1.01 ± 0.029
CCDC6 (UniProt Q16204)	0.993 ± 0.023	1.06 ± 0.037	0.979 ± 0.041	0.957 ± 0.024	0.9475 ± 0.0034	0.916 ± 0.027
UniProt Q93073|Q93073-2	0.997 ± 0.026	1.01 ± 0.046	0.978 ± 0.039	0.996 ± 0.013	0.972 ± 0.024	0.971 ± 0.027
EIF4EBP1 (UniProt Q13541)	0.949 ± 0.016	1.032 ± 0.008	0.998 ± 0.1	0.9563 ± 0.0018	0.961 ± 0.059	0.96 ± 0.047
SF3A1 (UniProt Q15459)	1.02 ± 0.022	1.05 ± 0.05	1.02 ± 0.014	1.07 ± 0.031	1.07 ± 0.017	1.09 ± 0.031
UniProt Q7L4P6|Q7L4P6-2	1.21 ± 0.13	1.37 ± 0.095	1.2 ± 0.15	1.14 ± 0.16	1.03 ± 0.043	1.23 ± 0.19
UniProt Q5JTJ3|Q5JTJ3-2|Q5JTJ3-3|X6R5Z6	1.02 ± 0.015	1.04 ± 0.081	0.991 ± 0.038	0.97 ± 0.043	0.943 ± 0.016	0.966 ± 0.046
TRAPPC5 (UniProt Q8IUR0)	0.946 ± 0.055	0.933 ± 0.043	0.959 ± 0.073	1.187 ± 0.002	1.18 ± 0.043	1.12 ± 0.13
UniProt Q86Y56	0.976 ± 0.045	0.931 ± 0.038	0.977 ± 0.037	1.01 ± 0.022	0.997 ± 0.055	0.991 ± 0.04
UniProt Q8WUB8|Q8WUB8-2|Q8WUB8-3|S5FZ81	1.01 ± 0.045	1.04 ± 0.034	1.07 ± 0.023	1.11 ± 0.045	1.08 ± 0.051	1.15 ± 0.061
DNAJB14 (UniProt Q8TBM8)	0.975 ± 0.025	0.987 ± 0.066	0.971 ± 0.028	0.953 ± 0.039	0.952 ± 0.035	0.947 ± 0.035
UniProt Q7Z3B4|Q7Z3B4-3	0.969 ± 0.054	0.9436 ± 0.0042	1 ± 0.064	1.07 ± 0.067	1.13 ± 0.078	1.09 ± 0.11
GTF3C6 (UniProt Q969F1)	1.04 ± 0.045	1.07 ± 0.042	1.04 ± 0.032	0.984 ± 0.018	0.99 ± 0.047	1.01 ± 0.035
PRPF4B (UniProt Q13523)	1.02 ± 0.02	1.01 ± 0.048	1.1 ± 0.037	1.2 ± 0.032	1.26 ± 0.042	1.34 ± 0.067
UniProt Q15223	1.01 ± 0.026	1.028 ± 0.0082	1.011 ± 0.0089	1.01 ± 0.011	0.997 ± 0.023	1.01 ± 0.028
USP34 (UniProt Q70CQ2)	0.958 ± 0.032	0.925 ± 0.044	0.955 ± 0.026	0.885 ± 0.021	0.877 ± 0.033	0.873 ± 0.014
UniProt Q6IAA8|F5GX19|F5H3Y3|F5H479|H0YFI1	1.02 ± 0.025	1.04 ± 0.028	1.04 ± 0.047	0.992 ± 0.051	0.975 ± 0.017	0.966 ± 0.035
Q5THR1|Q9H5Z1|Q9H5Z1-2|F2Z2Z2 (UniProt Q9H5Z1)	1.02 ± 0.061	0.96808 ± 0.00094	1.01 ± 0.011	0.987 ± 0.024	0.991 ± 0.022	0.997 ± 0.023
